Drawing on PubChem BioAssay (Tox21), this text covers Potency for 40 compounds.

Results filed as inconclusive are left out. A call without a number means that no potency is given here. Activity calls are given as the source filed them. Calls come from the whole dose curve; as a rule, active = well fitted inhibition curve with a large enough effect in the signal ratio in the repeat runs (not every such curve was filed as active); inconclusive = weak or mixed curves, or effect the other way; inactive = flat fitted curve, though single readings scatter; the % refers to the signal ratio.

This test can be described thus: cAMP Responsive Elements (CRE) small molecule antagonists, cell-based qHTS assay (AID 1963591). Particulars: CRE-bla HEK293T, beta-lactamase FRET ratio; series mostly up to 92.4 µM. The source says:
U.S. Tox21 Program National Center for Advancing Translational Sciences [NCATS] Division of Preclinical Innovation [DPI] U.S. Environmental Protection Agency [EPA] National Institutes of Environmental Health Sciences [NIEHS] National Toxicology Program [NTP] U.S. Food and Drug Administration [FDA] Tox21 Assay Overview: CREB (cyclic-AMP Responsive Element Binding Protein) is a cellular transcription factor. It binds to certain DNA sequences called cAMP Responsive Elements (CRE) and regulates the transcription of the genes. […] This cell line can be used to find agonists/antagonists of the cyclic AMP signaling pathway. The activation of the report gene under culture conditions can be detected by fluorescence intensity. This cell line has been used to screen the Tox21 10K compound library to […].
Tox21 Assay Protocol Summary: CRE-bla Hek 293T cells were suspended in assay medium (DMEM containing 10% dialyzed FBS, 0.1 mM NEAA, 1 mM sodium pyruvate and 25 mM HEPES) and dispensed at 2,000 cells/4 uL /well into 1536-well black wall/clear bottom plates using a Multidrop Combi (ThermoFisher Scientific, Waltham, MA) dispenser. After the assay plates were incubated at 37 C/5% CO2 for 18 hrs, 23 nL of compounds dissolved in DMSO, positive controls or DMSO only was transferred to the assay plate by a pintool workstation (Kalypsys, San Diego, CA), followed by addition of 1 […] uL of 1.25uM NKH477 (0.25 uM as final concentration) in assay medium using a Flying Reagent Dispenser (Aurora Discovery, San Diego, CA). The plates were incubated at 37 C and 5% CO2 for 3 hrs. Then 1 uL of LiveBLAzer B/G FRET substrate (Invitrogen, Carlsbad, CA) was added to each well using Bioraptr Flying Reagent Dispenser (FRD, Aurora Discovery, San Diego, CA). The plates were incubated at room temperature for 2 h.
For orientation: qHTS replaces the single test concentration by a dilution series.
With `CN(C)[C@@H]1C(=O)C(C(N)=O)=C(O)[C@@]2(O)C(=O)C3=C(O)c4c(O)cccc4[C@@](C)(O)[C@H]3C[C@@H]12`, the Potency result is “inactive”.
Next, `c1ccc(Nc2ccc3ccccc3c2)cc1`: “inactive”; `Nc1c(Cl)cc([N+](=O)[O-])cc1Cl`: “inactive”; `CN(C)CCc1ccc(O)cc1`: “inactive”.
Turning to `O=[N+]([O-])c1ccc(Oc2ccc(Cl)cc2Cl)cc1`, the Potency entry was “inactive”.
Next, `O=[N+]([O-])CCO`: “inactive”.
On to `CCCCC(CC)CO[N+](=O)[O-]` (stereo not given), for which the Potency entry was “inactive”.
Regarding `CN(C)C(=S)S`, the Potency entry was “inactive”.
Next, `CCN(CC)C(=O)C(C)Oc1cccc2ccccc12` (stereo not given): “inactive”; `Cc1ccc(CCl)cc1`: “inactive”; `CCCCOP(=O)(CCCC)OCCCC`: “inactive”.
Next, `C[C@@H]1CN(C2CCC(C#N)(c3ccc(F)cc3)CC2)CC[C@]1(C(=O)O)c1ccccc1` (stereo not given in full): “inactive”; `NC(=S)c1c(Cl)cccc1Cl`: “inactive”; `ClCCBr`: “inactive”.
Take `[O-][Cl+2]([O-])O`: the Potency result was “inactive”.
In the case of `CCOc1cc(C=O)ccc1O`, the Potency result was “inactive”.
Next, `CN(C)c1ccccc1`: “inactive”.
`CCC[CH2][Sn]([Cl])([Cl])[Cl]`: the Potency entry is “inactive”.
Turning to `CCOP(=O)(OCC)OCC`, the Potency entry is “inactive”.
As to `ClC(Cl)c1ccccc1`, the Potency result is “inactive”.
For the compound `CC(C)N(C(=O)SCC(Cl)=C(Cl)Cl)C(C)C`, the Potency result was “inactive”.
Take `CCCCN(CCCC)N=O`: the Potency result was “inactive”.
The result for `C=CC(=O)NC(C)(C)CC(C)=O` reads “inactive”; that for `Nc1ccc(Br)cc1`, “inactive”.
For the compound `O=C1CCCO1`, the Potency entry was “inactive”.
As for `ClCCN1CCCC1`, the Potency result was “inactive”.
On to `N#Cc1ccncc1`, for which the Potency entry is “inactive”.
The result for `CNC` reads “inactive”.
Next, `COS(=O)(=O)c1ccc(C)cc1`: “inactive”.
Next, `NC(=O)CCl`: “inactive”; `CC(C)(O)C(=O)Nc1ccc([N+](=O)[O-])c(C(F)(F)F)c1`: “inactive”.
`C[C@H]1O[C@H](OC2[C@@H](O)[C@@H](O)C(O)[C@H](O)[C@H]2O)[C@@H](N)C[C@@H]1N=C(N)C(=O)O` (stereo not given in full): the Potency entry was “inactive”.
With `COP(=O)(OC)C(O)C(Cl)(Cl)Cl` (stereo not given), the Potency entry was “inactive”.
Next, `O=S(=O)(Oc1ccc(Cl)cc1)c1ccc(Cl)cc1`: “inactive”.
The result for `CCN(Cc1ccc(Cl)nc1)/C(=C/[N+](=O)[O-])NC` reads “inactive”; that for `O=[N+]([O-])c1ccccc1O`, “inactive”.
`CCCCCCCCCc1ccc(O)cc1`: the Potency result is “inactive”.
Next, `C=CC(=O)OCCCCCC(C)C`: “inactive”.
As to `COc1cc(OC)nc(Oc2cccc(Oc3nc(OC)cc(OC)n3)c2C(=O)O)n1`, the Potency entry is “inactive”.
The result for `Nc1ccccc1C(=O)OCC(O)CO` (stereo not given) reads “inactive”.
